# An excerpt weighted towards active compounds, which were near 4% of everything screened.
# Wnt act: activates Wnt/beta-catenin signaling in a reporter cell assay; AID 743398; activation, % at 9.35 µM; activator, plate reader; actives 1.2% (n = 300,000); in the data active = activation above about 30%, passing the limit was not always enough
# MITF TRPM1 inh: MITF TRPM1 promoter inhibition in SK-MEL-5 cells. SK-MEL-5 TRPM1 promoter luciferase, 24 h. inhibition, % at 12.5 µM. actives 0.83% (n = 330,000). AID 488899;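 active = mean inhibition across replicates of 60% or more, whatever share of single replicates reaches that level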
# esBAF inh: SWI/SNF esBAF complex inhibition; AID 602393; mouse ES cells, Bmi1-luciferase knock-in reporter, 24 h; 100% = twice the neutral-well signal; reporter increase, % at 12.5 µM; actives 2% (n = 350,000); in the data active = activation above about 40%;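 note: a rise in the Bmi1 reporter signal indicates esBAF inhibition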
# EBV LMP1 NFkB: inhibitors of Epstein-Barr LMP1-induced NF-kappaB reporter. actives 0.69% (n = 350,000). inhibition, % at 12.5 µM. LMP1-induced NF-kappaB luciferase reporter cells, luminescence; in the data active = inhibition above about 41%
# MITF act: activators of MITF-driven TRPM1 promoter activity in SK-MEL-5 cells | SK-MEL-5 TRPM1-promoter luciferase, 24 h; % of positive control, neutral wells = 0 | activation, % at 12.5 µM | actives 0.75% (n = 300,000);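 active = mean activation of at least 80% with every replicate also reaching 80%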
# C2C12 statin: suppression of simvastatin myotoxicity; rescue of ATP level, % at 7.49 µM; actives 0.78% (n = 330,000); C2C12 myotubes + simvastatin, ATP luminescence, 48 h; scaled: DMSO 0, geranylgeraniol control 100;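 active = mean ATP rescue above about 67%, or every replicate alone reaching that limit, limit read from the data, passing the limit was not always enough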;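 note: myotubes were challenged with 10 µM simvastatin during compound exposure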
# Numbers stand for hits; n = inactive; u = inconclusive; x = no result shown; ! = not confirmed by another sample.
SMILES,Wnt act,MITF TRPM1 inh,esBAF inh,EBV LMP1 NFkB,MITF act,C2C12 statin
COc1ccc(C(=O)c2cn[nH]c2-c2cc(Cl)ccc2O)cc1,n,n,n,n,n,144.1
Cc1ccc(S(=O)(=O)Nc2ccc3c(c2)CC(=O)N([C@H](C)CO)C[C@H](C)[C@@H](CN(C)Cc2ccc(C(F)(F)F)cc2)O3)cc1,x,x,n,x,x,115
C[C@H](CO)N1C[C@H](C)[C@@H](CN(C)S(C)(=O)=O)Oc2c(NC(=O)C3CC3)cccc2C1=O,n,n,n,n,n,n
CCOc1ccc(-c2cc(CCCC(=O)Nc3cccc(OC)c3)no2)cc1,n,u,n,47,n,n
O=[N+]([O-])c1cc(/C=N/N2CCCCC2)ccc1Cl,n,n,x,n,99.2,x
C[C@@H]1CN([C@@H](C)CO)C(=O)c2cc(NS(C)(=O)=O)ccc2O[C@@H]1CN(C)S(=O)(=O)c1cn(C)cn1,x,x,n,x,x,n
CC(C)(C)c1cc(NCCCn2ccnc2)n2ncc(-c3ccccc3)c2n1,53,n,x,n,x,x
O=[N+]([O-])c1cc(/C=N/O)ccc1Sc1ccccc1,x,n,n,n,n,171
COC1=C(N)C(=O)c2nc(C)ccc2C1=O,n,113,x,n,x,x
CCc1cc2c(=O)n(C(C)C(=O)OC3CCCCC3)cnc2s1 (stereo not drawn),n,n,u,n,100,n
Cc1ccc(C)c(N2CCN(C(=S)Nc3ccc4nc(N5CCN(C)CC5)cc(C)c4c3)CC2)c1,n,84.7,x,n,n,x
Cc1c(C(=O)NC2CCCCC2)oc2ccc(F)cc12,n,n,42.6,n,n,n
Cc1ccc(C)c(N2CCN(C(=S)Nc3ccc4nc(N5CCOCC5)cc(C)c4c3)CC2)c1,n,n,x,n,n,x
O=C(CSc1nc2ccccc2c(=O)n1NC(=O)Cc1ccccc1)NCc1ccccc1Cl,x,n,n,n,x,n
CCc1cccc(CC)c1-n1c(SCC(=O)N2CCc3ccccc3C2)nnc1-c1cccnc1,n,n,n,n,n,n
Clc1ccccc1-c1nc(-c2ccncc2)no1,49!,n,n,n,n,n
C[C@H](CO)N1C[C@H](C)[C@@H](CN(C)Cc2ccc(C(=O)Nc3ccccc3N)cc2)Oc2ccc(NC(=O)Nc3ccc(F)cc3)cc2C1=O,x,x,n,x,x,x
O=C1N=C(N2CCCCC2)SC1=C1CCCC1,n,n,n,n,n,x
O=C(Cn1nnc(-c2cccc(C(F)(F)F)c2)n1)N1CCCCCC1,n,n,n,n,n,n
CC1CCCN(c2sc(S(C)(=O)=O)nc2S(=O)(=O)c2ccc(Cl)cc2)C1 (stereo not drawn),n,n,n,n,n,n
O=C(Nc1nc2c(F)cc(F)cc2s1)c1ccccn1,n,65,n,44,n,n
CNc1ccc(/C=C(\C#N)c2ccccn2)cc1[N+](=O)[O-],n,n,74,n,u,n
CC(Sc1ccsc1[N+](=O)[O-])C(=O)NCc1ccccc1 (stereo not drawn),54.0,x,x,x,x,x
CO[C@H]1CN(C)C(=O)c2ccc(NC(=O)C3CCC3)cc2OC[C@@H](C)N(Cc2ccc(F)cc2)C[C@@H]1C,x,x,n,x,x,n
Cc1cccn2c(=O)c3cc(C(=O)N4CCCC(C)C4)sc3nc12 (stereo not drawn),n,n,n,n,n,n
SMILES,Wnt act,MITF TRPM1 inh,esBAF inh,EBV LMP1 NFkB,MITF act,C2C12 statin
Cc1ccc2c(c1)COc1c3ccc(C(=O)N4CCCCC4)cc3nn1-2,n,n,n,n,u,n
Cc1ccc(S(=O)(=O)Nc2ccc3c(c2)C(=O)N([C@H](C)CO)C[C@H](C)[C@H](CN(C)Cc2ccc(C(=O)Nc4ccccc4N)cc2)O3)cc1,x,x,n,x,x,82
COc1ccc(C2CC(c3ccc(OC)c(OC)c3)=NN2S(C)(=O)=O)cc1 (stereo not drawn),45,n,71,n,87,n
CC12CCC(=O)N1C(C(=O)Nc1nc3c(F)cc(F)cc3s1)CS2 (stereo not drawn),n,n,n,n,n,n
CC(C)C(=O)NC(c1cccc([N+](=O)[O-])c1)c1ccc2cccnc2c1O (stereo not drawn),n,62,n,52,x,n
COc1cccc(C(=O)CSc2nccn2C)c1,n,n,44,n,x,n
CO[C@@H]1CN(C)C(=O)c2ccc(NC(=O)Nc3cccc(F)c3)cc2OC[C@H](C)N(C)C[C@@H]1C,x,x,n,x,x,n
CN(C)CCn1c(NC(=O)c2ccc(Cl)cc2)nc2ccccc21,x,n,55.6,n,n,n
COc1ccccc1/C=C/C(=O)NCC(=O)N/N=C/c1ccc2c(c1)OCO2,n,n,n,n,n,n
